Test results published in PMC7862700, “An all-to-all approach to the identification of sequence-specific readers for epigenetic DNA modifications on cytosine”.

What was measured:
Assay in all cases: DAPPL (digital affinity profiling via proximity ligation, sequencing); 10 mM Tris-HCl pH 7.5, 50 mM NaCl, 1 mM DTT, 4% glycerol, room temperature, 30 min; GST-TFs on glutathione beads, 16-mer random dsDNA library, 0.1% formaldehyde crosslink after washing; high values mean tight binding
ETV5 = ETV5 (Homo sapiens, UniProt P41161 1-510); conditions: protein: recombinant; tags: N-terminal GST; dsDNA, one strand shown
Sequence of ETV5 (P41161 whole entry, the tested form may be a part): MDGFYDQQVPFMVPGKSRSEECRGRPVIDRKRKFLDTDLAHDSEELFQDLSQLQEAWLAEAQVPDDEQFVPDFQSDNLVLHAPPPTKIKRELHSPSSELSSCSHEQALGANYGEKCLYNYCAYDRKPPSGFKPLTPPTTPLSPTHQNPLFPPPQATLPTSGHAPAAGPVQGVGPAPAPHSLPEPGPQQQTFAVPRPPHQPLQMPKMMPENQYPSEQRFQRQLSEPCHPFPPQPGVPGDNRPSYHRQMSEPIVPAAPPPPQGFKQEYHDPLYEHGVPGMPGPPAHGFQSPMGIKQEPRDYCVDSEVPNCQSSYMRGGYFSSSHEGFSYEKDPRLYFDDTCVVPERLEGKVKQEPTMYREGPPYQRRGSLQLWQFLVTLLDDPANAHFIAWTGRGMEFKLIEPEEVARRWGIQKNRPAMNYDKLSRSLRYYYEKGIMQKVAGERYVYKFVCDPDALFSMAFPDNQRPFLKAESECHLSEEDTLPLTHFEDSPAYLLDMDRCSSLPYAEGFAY
Summary of the method: (§1)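 The binding signal reported is, for every hexamer, its read frequency for a factor over its read frequency for the tag-only sample. Reads came from pools of yeast-expressed, GST-fused human transcription factors on glutathione beads, barcoded with DNA and mixed with that sample, which were incubated with 200 nmole of a random double-stranded 16-mer DNA library in Tris/NaCl/DTT/glycerol buffer at room temperature for 30 min. After washing, the pools were crosslinked with 0.1% formaldehyde, proximity-ligated with BsaI/T4 ligase for 1 h at 37 °C, PCR-amplified and sequenced on an Illumina NextSeq500.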

HSF1 = HSF1 (Homo sapiens, UniProt Q00613 1-529); conditions: protein: recombinant; tags: N-terminal GST; chain copies: 3; dsDNA, one strand shown
Sequence of HSF1 (Q00613 whole entry): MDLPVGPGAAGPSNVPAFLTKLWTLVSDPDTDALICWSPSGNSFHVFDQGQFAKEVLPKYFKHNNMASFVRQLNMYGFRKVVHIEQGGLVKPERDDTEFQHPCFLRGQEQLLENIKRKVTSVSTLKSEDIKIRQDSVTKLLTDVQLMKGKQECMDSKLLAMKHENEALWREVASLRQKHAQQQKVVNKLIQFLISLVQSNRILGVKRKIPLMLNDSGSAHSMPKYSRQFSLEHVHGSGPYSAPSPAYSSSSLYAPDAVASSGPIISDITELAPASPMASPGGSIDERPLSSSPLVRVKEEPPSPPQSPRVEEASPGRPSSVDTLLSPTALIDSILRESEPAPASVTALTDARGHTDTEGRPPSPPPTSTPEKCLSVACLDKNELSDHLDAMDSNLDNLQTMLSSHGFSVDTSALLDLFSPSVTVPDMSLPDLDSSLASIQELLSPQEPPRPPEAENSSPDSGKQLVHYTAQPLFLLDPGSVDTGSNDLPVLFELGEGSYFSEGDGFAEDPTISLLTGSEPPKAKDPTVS
Summary of the method: as §1

SPIC = target: T1, SPIC (Homo sapiens, UniProt Q8N5J4 1-248); conditions: protein: recombinant; tags: N-terminal GST; dsDNA, one strand shown
T1 sequence: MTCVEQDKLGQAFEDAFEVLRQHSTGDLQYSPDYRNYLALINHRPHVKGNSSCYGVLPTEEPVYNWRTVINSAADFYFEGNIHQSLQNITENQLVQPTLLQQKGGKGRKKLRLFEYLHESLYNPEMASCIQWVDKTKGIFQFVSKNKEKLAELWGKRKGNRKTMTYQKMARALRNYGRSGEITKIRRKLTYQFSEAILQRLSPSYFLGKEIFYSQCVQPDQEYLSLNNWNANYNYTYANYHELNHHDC
Summary of the method: as §1

ELF4 = ELF4 (Homo sapiens, UniProt Q99607 1-663); conditions: protein: recombinant; tags: N-terminal GST; dsDNA, one strand shown
Sequence of ELF4 (Q99607 whole entry): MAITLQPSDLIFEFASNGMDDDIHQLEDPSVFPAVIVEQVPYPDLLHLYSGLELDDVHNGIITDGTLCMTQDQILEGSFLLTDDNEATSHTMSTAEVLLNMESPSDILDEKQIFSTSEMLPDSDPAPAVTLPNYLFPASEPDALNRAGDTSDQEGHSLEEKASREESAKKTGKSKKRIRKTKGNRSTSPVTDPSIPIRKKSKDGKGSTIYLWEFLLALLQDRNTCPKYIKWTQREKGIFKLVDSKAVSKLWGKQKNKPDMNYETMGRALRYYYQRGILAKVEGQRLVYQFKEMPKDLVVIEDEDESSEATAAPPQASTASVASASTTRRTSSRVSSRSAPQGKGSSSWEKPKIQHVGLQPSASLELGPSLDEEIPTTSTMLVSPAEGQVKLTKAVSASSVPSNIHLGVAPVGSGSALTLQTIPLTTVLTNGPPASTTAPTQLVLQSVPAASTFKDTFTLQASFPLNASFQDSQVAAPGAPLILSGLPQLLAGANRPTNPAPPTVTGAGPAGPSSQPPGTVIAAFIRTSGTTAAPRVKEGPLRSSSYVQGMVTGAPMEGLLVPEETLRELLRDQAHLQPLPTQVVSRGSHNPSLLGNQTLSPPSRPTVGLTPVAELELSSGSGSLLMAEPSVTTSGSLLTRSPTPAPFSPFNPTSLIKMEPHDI
Summary of the method: as §1

ELK4 = target: T2, ELK4 (Homo sapiens, UniProt P28324-2 1-405); conditions: protein: recombinant; tags: N-terminal GST; dsDNA, one strand shown
T2 sequence: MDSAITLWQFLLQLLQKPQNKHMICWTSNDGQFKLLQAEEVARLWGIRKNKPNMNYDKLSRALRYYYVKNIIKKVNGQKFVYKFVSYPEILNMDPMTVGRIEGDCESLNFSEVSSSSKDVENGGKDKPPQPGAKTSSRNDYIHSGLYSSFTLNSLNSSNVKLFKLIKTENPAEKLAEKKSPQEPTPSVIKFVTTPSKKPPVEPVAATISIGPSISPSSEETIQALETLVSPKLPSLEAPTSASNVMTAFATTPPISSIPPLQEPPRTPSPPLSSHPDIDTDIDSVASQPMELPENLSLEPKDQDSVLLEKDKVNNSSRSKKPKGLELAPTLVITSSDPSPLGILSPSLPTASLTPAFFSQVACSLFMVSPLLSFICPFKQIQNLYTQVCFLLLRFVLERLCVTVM
Summary of the method: as §1

ELF3 = target: T3, ELF3 (Homo sapiens, UniProt P78545 1-371); conditions: protein: recombinant; tags: N-terminal GST; dsDNA, one strand shown
T3 sequence: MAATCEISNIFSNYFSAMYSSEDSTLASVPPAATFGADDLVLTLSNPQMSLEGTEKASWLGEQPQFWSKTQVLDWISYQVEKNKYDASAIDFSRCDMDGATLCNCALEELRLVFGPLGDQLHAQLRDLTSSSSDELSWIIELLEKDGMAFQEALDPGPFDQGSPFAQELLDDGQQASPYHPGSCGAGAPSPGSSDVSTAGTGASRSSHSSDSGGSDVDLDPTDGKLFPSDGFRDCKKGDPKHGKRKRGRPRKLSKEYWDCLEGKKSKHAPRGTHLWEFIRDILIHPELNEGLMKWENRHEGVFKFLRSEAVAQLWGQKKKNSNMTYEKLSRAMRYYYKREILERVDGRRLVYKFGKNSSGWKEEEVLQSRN
Summary of the method: as §1

CRX = CRX (Homo sapiens, UniProt O43186 1-299); conditions: protein: recombinant; tags: N-terminal GST; dsDNA, one strand shown
Sequence of CRX (O43186 whole entry): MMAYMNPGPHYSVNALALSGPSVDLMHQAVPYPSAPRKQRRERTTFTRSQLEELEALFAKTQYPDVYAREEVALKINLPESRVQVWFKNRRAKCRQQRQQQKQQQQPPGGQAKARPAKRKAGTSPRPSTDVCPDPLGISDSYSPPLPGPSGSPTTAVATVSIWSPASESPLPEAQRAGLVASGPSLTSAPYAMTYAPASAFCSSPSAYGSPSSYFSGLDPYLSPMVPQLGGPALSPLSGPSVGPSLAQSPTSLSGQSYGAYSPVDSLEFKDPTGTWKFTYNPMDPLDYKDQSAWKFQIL
Summary of the method: as §1

ERF = target: T4, ERF (Homo sapiens, UniProt P50548 1-548); conditions: protein: recombinant; tags: N-terminal GST; dsDNA, one strand shown
T4 sequence: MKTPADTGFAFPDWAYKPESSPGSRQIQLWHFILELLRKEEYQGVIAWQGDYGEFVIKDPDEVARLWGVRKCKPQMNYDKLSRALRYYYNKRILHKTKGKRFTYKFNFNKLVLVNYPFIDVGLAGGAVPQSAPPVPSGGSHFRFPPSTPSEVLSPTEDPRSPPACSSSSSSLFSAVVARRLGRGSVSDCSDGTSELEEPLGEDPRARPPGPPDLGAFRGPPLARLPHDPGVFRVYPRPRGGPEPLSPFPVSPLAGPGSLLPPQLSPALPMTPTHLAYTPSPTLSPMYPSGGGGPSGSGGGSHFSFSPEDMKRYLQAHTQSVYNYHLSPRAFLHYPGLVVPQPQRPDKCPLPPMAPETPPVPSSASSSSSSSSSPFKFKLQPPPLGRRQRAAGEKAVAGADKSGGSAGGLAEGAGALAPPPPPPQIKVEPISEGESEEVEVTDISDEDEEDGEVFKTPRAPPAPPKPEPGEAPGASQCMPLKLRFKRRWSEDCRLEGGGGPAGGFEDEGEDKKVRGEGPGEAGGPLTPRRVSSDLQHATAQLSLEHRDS
Summary of the method: as §1

ETV3L = target: T5, ETV3L (Homo sapiens, UniProt Q6ZN32 1-361); conditions: protein: recombinant; tags: N-terminal GST; dsDNA, one strand shown
T5 sequence: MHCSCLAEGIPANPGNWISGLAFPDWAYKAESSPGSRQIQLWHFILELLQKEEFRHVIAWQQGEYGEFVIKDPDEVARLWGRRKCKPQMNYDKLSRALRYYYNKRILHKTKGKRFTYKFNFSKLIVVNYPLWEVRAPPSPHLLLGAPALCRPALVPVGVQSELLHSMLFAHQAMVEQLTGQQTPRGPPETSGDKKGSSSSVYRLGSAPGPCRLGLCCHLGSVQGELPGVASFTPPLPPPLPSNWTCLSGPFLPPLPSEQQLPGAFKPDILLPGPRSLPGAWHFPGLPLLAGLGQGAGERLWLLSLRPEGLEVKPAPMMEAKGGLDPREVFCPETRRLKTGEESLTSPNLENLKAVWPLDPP
Summary of the method: as §1

ETS2 = target: T6, ETS2 (Homo sapiens, UniProt P15036 1-469); conditions: protein: recombinant; tags: N-terminal GST; dsDNA, one strand shown
T6 sequence: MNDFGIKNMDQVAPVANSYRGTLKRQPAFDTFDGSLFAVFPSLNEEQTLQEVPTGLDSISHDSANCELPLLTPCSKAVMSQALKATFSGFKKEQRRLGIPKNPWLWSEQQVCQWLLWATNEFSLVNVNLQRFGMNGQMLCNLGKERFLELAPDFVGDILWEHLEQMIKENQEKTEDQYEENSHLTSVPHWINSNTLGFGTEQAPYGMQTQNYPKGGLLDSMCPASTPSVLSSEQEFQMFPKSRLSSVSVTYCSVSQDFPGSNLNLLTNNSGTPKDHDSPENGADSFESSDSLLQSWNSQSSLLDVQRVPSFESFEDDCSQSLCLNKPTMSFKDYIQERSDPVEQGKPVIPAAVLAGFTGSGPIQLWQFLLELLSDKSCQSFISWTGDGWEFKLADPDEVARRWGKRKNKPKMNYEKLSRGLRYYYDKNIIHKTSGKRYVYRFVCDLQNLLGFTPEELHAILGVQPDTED
Summary of the method: as §1

SPDEF = target: T7, SPDEF (Homo sapiens, UniProt O95238 1-335); conditions: protein: recombinant; tags: N-terminal GST; dsDNA, one strand shown
T7 sequence: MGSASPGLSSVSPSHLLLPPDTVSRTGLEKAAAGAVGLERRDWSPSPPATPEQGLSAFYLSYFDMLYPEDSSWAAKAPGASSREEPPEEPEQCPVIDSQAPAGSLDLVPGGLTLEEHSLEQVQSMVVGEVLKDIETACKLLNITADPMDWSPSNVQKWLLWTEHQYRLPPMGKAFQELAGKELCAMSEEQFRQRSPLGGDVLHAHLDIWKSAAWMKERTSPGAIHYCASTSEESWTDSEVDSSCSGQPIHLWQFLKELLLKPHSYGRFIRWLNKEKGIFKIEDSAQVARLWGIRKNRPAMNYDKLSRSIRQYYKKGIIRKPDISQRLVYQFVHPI
Summary of the method: as §1

ETV7 = target: T8, ETV7 (Homo sapiens, UniProt Q9Y603 1-341); conditions: protein: recombinant; tags: N-terminal GST; dsDNA, one strand shown
T8 sequence: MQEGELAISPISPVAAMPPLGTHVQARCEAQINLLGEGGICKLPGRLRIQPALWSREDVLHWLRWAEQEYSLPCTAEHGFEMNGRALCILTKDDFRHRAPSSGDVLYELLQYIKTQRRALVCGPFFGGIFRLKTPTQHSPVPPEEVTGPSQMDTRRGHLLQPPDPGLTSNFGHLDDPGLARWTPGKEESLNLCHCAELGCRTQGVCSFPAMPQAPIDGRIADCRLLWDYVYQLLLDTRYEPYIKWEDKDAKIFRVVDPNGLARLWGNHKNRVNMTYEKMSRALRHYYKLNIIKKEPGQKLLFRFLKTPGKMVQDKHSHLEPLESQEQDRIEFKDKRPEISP
Summary of the method: as §1

ETV3 = target: T9, ETV3 (Homo sapiens, UniProt P41162-2 1-143); conditions: protein: recombinant; tags: N-terminal GST; dsDNA, one strand shown
T9 sequence: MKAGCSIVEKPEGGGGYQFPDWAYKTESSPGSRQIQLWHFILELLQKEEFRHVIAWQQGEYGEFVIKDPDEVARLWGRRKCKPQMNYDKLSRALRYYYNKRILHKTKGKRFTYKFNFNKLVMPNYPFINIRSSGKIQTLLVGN
Summary of the method: as §1

ETV6 = ETV6 (Homo sapiens, UniProt P41212 1-452); conditions: protein: recombinant; tags: N-terminal GST; dsDNA, one strand shown
Sequence of ETV6 (P41212 whole entry): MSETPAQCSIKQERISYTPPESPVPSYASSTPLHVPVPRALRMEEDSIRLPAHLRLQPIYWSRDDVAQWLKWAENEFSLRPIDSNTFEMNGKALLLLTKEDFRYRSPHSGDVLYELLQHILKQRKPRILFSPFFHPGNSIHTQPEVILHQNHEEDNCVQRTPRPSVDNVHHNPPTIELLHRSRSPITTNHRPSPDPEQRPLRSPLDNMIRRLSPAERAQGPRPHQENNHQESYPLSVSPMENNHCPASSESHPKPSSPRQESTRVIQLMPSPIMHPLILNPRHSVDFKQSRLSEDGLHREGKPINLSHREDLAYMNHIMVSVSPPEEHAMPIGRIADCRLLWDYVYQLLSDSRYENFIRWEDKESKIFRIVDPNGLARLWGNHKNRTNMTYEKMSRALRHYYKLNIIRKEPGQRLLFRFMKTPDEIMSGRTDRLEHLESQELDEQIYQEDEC
Summary of the method: as §1

FEV = target: T10, FEV (Homo sapiens, UniProt Q99581 1-238); conditions: protein: recombinant; tags: N-terminal GST; dsDNA, one strand shown
T10 sequence: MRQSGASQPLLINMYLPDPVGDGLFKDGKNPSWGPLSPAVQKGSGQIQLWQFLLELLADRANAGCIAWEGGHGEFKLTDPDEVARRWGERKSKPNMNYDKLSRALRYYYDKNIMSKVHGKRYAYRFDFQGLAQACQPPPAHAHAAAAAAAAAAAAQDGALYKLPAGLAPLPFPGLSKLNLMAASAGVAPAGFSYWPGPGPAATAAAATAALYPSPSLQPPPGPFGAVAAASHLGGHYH
Summary of the method: as §1

ETV1 = ETV1 (Homo sapiens, UniProt P50549 1-477); conditions: protein: recombinant; tags: N-terminal GST; dsDNA, one strand shown
Sequence of ETV1 (P50549 whole entry): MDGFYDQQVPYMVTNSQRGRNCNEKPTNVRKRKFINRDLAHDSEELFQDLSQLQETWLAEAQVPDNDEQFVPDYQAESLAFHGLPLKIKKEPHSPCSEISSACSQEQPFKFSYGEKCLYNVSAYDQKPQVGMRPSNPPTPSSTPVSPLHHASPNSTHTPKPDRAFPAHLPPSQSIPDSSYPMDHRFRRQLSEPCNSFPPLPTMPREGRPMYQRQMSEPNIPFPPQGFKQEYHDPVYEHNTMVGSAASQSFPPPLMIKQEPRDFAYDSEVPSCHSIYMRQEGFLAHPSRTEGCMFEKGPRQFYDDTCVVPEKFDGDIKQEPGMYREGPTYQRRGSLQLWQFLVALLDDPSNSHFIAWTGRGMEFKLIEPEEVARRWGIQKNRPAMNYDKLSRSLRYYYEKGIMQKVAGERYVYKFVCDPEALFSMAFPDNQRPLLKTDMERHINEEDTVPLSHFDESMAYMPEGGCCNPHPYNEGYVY
Summary of the method: as §1

ELF5 = target: T11, ELF5 (Homo sapiens, UniProt Q9UKW6-2 1-255); conditions: protein: recombinant; tags: N-terminal GST; dsDNA, one strand shown
T11 sequence: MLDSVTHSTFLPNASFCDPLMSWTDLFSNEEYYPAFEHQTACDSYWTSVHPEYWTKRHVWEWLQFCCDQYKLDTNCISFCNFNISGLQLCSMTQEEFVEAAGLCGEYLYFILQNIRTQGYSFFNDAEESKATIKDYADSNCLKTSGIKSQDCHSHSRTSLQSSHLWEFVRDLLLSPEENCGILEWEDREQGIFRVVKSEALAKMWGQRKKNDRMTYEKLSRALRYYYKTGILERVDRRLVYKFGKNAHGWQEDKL
Summary of the method: as §1

With ATGAAG the binding signal (ETV5) was 1.01 fold enrichment (6-mer frequency, TF over GST control), the binding signal (HSF1) was 1.07 fold enrichment (6-mer frequency, TF over GST control) and the binding signal (SPIC) was 1.14 fold enrichment (6-mer frequency, TF over GST control). The binding signal (ELF4) was 1.08 fold enrichment (6-mer frequency, TF over GST control), the binding signal (ELK4) was 1.17 fold enrichment (6-mer frequency, TF over GST control) and the binding signal (ELF3) was 1.02 fold enrichment (6-mer frequency, TF over GST control). For the same sequence, the binding signal (CRX) was 1.04 fold enrichment (6-mer frequency, TF over GST control), the binding signal (ERF) was 1.12 fold enrichment (6-mer frequency, TF over GST control) and the binding signal (ETV3L) was 1.05 fold enrichment (6-mer frequency, TF over GST control). The binding signal (ETS2) was 1.06 fold enrichment (6-mer frequency, TF over GST control), the binding signal (SPDEF) was 1.07 fold enrichment (6-mer frequency, TF over GST control) and the binding signal (ETV7) was 1.09 fold enrichment (6-mer frequency, TF over GST control). For the same sequence, the binding signal (ETV3) was 1.03 fold enrichment (6-mer frequency, TF over GST control) and the binding signal (ETV6) was 1.03 fold enrichment (6-mer frequency, TF over GST control).

GCTTTT was tested, and the binding signal (FEV) was 1.07 fold enrichment (6-mer frequency, TF over GST control), the binding signal (ETV5) was 1.09 fold enrichment (6-mer frequency, TF over GST control) and the binding signal (HSF1) was 1.12 fold enrichment (6-mer frequency, TF over GST control). The binding signal (SPIC) was 1.12 fold enrichment (6-mer frequency, TF over GST control), the binding signal (ELF4) was 1.18 fold enrichment (6-mer frequency, TF over GST control) and the binding signal (ELK4) was 1.17 fold enrichment (6-mer frequency, TF over GST control). The binding signal (ELF3) was 1.14 fold enrichment (6-mer frequency, TF over GST control), the binding signal (CRX) was 1.32 fold enrichment (6-mer frequency, TF over GST control) and the binding signal (ETV1) was 1.1 fold enrichment (6-mer frequency, TF over GST control). The binding signal (ERF) was 1.16 fold enrichment (6-mer frequency, TF over GST control), the binding signal (ETV3L) was 1.12 fold enrichment (6-mer frequency, TF over GST control) and the binding signal (ETS2) was 1.17 fold enrichment (6-mer frequency, TF over GST control). The binding signal (SPDEF) was 1.09 fold enrichment (6-mer frequency, TF over GST control), the binding signal (ETV7) was 1.21 fold enrichment (6-mer frequency, TF over GST control) and the binding signal (ELF5) was 1.06 fold enrichment (6-mer frequency, TF over GST control). The binding signal (ETV3) was 1.15 fold enrichment (6-mer frequency, TF over GST control) and the binding signal (ETV6) was 1.22 fold enrichment (6-mer frequency, TF over GST control).
